Measured values taken from ChEMBL document CHEMBL1961873, “Compounds: GSK PKIS; Assays: Nanosyn kinase panel” (2012).

How the values were obtained:
[1] = molecular target: MAP/microtubule affinity-regulating kinase 3 (Homo sapiens) (UniProt P27448); details: at 1 µM;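 also: reported values are averaged percent inhibition of MARK3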
[2] = molecular target: T1, MAP/microtubule affinity-regulating kinase 4 (Homo sapiens) (UniProt Q96L34); details: at 0.1 µM
T1 sequence (whole entry): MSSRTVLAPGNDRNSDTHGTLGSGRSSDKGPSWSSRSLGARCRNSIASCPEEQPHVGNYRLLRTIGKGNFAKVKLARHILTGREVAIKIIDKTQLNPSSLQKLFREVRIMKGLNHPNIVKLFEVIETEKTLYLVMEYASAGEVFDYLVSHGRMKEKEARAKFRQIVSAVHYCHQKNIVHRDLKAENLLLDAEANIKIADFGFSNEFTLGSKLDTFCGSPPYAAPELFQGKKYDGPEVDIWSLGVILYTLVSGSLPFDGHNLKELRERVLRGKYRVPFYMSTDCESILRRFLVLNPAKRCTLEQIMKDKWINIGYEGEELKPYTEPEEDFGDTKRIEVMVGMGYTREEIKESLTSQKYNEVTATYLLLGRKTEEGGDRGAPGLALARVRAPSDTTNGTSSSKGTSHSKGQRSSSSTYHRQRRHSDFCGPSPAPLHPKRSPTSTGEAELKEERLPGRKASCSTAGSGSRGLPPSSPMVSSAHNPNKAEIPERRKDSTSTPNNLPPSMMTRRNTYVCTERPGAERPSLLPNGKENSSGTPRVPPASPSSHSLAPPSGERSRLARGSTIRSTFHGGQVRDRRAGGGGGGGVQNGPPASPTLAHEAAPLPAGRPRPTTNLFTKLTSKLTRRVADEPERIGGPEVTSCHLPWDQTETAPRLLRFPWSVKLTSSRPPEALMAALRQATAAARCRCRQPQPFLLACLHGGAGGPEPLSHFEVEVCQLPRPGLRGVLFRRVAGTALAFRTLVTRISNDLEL

[3] = molecular target: T1, MAP/microtubule affinity-regulating kinase 4 (Homo sapiens); details: at 1 µM
[4] = molecular target: Maternal embryonic leucine zipper kinase (Homo sapiens) (UniProt Q14680); details: at 0.1 µM
Chain of Maternal embryonic leucine zipper kinase (Homo sapiens) (Q14680 whole entry, looked up): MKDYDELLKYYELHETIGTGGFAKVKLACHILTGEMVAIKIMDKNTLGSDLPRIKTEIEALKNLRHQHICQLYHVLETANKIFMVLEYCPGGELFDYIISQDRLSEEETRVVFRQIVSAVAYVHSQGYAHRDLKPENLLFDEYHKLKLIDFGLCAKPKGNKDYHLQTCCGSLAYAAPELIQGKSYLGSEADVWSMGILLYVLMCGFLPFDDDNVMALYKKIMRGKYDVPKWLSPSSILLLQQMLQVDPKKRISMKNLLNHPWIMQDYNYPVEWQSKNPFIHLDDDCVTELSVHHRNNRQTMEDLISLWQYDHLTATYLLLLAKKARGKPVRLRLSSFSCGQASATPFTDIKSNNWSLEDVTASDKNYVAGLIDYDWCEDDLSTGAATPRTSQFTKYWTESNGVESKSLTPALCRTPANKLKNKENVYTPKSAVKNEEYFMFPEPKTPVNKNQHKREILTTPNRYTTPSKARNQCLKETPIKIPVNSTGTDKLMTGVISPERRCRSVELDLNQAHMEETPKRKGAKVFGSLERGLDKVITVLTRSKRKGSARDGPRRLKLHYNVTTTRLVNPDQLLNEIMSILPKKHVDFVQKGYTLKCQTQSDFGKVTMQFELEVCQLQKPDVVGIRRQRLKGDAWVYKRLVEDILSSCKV

[5] = molecular target: Maternal embryonic leucine zipper kinase (Homo sapiens) (UniProt Q14680); details: at 1 µM
[6] = molecular target: MAP kinase-interacting serine/threonine-protein kinase 1 (Homo sapiens) (UniProt Q9BUB5); details: at 0.1 µM
Chain of MAP kinase-interacting serine/threonine-protein kinase 1 (Homo sapiens) (Q9BUB5 whole entry, looked up): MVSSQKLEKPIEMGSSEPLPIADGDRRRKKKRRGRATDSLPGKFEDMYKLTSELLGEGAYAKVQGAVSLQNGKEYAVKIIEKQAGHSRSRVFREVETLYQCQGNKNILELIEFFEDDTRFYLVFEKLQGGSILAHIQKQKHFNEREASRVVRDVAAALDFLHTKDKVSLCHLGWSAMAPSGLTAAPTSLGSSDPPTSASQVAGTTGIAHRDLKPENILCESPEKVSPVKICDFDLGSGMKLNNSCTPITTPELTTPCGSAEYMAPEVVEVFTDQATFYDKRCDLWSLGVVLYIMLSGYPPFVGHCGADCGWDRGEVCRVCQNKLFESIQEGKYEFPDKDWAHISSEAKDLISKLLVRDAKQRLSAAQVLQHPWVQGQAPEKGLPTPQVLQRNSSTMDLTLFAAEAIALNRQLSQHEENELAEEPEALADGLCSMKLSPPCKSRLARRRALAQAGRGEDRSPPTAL

[7] = molecular target: MAP kinase-interacting serine/threonine-protein kinase 1 (Homo sapiens) (UniProt Q9BUB5); details: at 1 µM
[8] = molecular target: MAP kinase-interacting serine/threonine-protein kinase 2 (Homo sapiens) (UniProt Q9HBH9); details: at 0.1 µM
Chain of MAP kinase-interacting serine/threonine-protein kinase 2 (Homo sapiens) (Q9HBH9 whole entry, looked up): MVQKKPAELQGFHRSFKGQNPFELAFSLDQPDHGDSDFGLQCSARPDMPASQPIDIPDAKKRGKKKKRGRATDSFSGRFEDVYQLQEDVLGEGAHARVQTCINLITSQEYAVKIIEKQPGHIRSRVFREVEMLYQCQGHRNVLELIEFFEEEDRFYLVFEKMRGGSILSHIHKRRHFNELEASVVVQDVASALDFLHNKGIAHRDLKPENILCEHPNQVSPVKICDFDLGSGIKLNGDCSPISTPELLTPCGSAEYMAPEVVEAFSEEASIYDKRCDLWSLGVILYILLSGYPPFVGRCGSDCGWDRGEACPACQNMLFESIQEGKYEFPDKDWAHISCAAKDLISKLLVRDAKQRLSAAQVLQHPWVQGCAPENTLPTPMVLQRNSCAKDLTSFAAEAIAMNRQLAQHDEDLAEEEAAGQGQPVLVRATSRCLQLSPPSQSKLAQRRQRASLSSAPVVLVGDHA

[9] = molecular target: MAP kinase-interacting serine/threonine-protein kinase 2 (Homo sapiens) (UniProt Q9HBH9); details: at 1 µM
[10] = molecular target: Serine/threonine-protein kinase MARK2 (Homo sapiens) (UniProt Q7KZI7); details: at 0.1 µM
[11] = molecular target: Serine/threonine-protein kinase MARK2 (Homo sapiens) (UniProt Q7KZI7); details: at 1 µM
[12] = molecular target: PAS domain-containing serine/threonine-protein kinase (Homo sapiens) (UniProt Q96RG2); details: at 0.1 µM
Chain of PAS domain-containing serine/threonine-protein kinase (Homo sapiens) (Q96RG2 whole entry, the tested form may be a part, canonical isoform): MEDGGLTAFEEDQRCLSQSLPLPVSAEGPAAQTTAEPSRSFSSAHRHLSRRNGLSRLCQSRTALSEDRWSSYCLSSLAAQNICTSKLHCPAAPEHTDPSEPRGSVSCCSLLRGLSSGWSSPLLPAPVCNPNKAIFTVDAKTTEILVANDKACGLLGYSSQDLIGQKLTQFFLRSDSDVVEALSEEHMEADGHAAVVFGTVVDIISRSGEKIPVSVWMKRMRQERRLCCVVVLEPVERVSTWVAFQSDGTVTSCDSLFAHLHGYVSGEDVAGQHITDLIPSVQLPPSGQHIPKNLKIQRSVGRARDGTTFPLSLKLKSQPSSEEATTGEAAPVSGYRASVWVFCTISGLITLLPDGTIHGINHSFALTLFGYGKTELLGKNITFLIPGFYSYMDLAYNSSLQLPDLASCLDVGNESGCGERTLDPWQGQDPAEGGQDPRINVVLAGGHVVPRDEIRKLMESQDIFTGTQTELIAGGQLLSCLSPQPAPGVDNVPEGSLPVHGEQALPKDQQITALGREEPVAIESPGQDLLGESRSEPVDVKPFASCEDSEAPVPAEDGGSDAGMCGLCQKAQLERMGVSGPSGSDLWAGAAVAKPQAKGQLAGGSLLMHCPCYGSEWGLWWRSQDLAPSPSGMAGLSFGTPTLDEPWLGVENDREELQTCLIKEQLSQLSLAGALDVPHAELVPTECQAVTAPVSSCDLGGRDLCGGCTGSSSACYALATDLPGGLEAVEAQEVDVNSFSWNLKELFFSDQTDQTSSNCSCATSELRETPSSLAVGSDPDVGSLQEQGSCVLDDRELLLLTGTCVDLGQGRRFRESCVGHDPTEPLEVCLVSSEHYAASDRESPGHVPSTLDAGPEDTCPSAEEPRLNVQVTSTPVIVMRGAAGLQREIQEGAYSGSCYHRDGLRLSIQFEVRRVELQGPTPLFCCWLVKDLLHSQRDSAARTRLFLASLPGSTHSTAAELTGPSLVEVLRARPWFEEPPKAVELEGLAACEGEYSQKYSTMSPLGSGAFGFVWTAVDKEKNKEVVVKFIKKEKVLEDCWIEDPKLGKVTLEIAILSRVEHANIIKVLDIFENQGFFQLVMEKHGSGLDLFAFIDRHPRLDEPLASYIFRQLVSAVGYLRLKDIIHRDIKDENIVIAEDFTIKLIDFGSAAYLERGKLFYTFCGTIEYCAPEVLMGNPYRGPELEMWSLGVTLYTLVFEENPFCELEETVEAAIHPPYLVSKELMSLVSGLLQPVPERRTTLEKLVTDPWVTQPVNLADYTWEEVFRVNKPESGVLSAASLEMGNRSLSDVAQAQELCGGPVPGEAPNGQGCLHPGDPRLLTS

[13] = molecular target: PAS domain-containing serine/threonine-protein kinase (Homo sapiens) (UniProt Q96RG2); details: at 1 µM
[14] = molecular target: Phosphorylase b kinase gamma catalytic chain, skeletal muscle/heart isoform (Homo sapiens) (UniProt Q16816); details: at 0.1 µM
Chain of Phosphorylase b kinase gamma catalytic chain, skeletal muscle/heart isoform (Homo sapiens) (Q16816 whole entry, looked up, canonical isoform): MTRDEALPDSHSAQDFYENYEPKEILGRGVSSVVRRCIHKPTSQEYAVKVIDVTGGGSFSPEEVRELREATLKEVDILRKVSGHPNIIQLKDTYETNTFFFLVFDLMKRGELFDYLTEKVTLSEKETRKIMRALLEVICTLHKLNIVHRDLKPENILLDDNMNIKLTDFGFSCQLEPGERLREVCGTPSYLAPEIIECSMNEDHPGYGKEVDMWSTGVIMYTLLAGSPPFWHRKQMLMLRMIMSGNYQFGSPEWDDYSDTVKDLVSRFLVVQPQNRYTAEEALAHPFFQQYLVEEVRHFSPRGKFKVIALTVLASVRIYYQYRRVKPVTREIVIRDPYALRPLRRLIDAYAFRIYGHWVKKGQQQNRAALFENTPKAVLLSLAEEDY

[15] = molecular target: Phosphorylase b kinase gamma catalytic chain, skeletal muscle/heart isoform (Homo sapiens) (UniProt Q16816); details: at 1 µM
[16] = molecular target: T2, Phosphorylase b kinase gamma catalytic chain, liver/testis isoform (Homo sapiens) (UniProt P15735); details: at 0.1 µM
T2 sequence (whole entry): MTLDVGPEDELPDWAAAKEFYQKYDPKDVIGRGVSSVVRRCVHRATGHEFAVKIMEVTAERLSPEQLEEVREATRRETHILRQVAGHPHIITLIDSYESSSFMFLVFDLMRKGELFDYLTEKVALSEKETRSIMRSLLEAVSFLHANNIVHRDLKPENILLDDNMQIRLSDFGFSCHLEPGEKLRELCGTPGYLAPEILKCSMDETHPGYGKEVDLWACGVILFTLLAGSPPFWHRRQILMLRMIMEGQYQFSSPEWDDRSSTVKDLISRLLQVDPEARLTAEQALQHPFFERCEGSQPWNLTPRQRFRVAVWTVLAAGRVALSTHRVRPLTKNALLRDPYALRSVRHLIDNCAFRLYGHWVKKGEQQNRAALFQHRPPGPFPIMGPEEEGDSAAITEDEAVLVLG

[17] = molecular target: T2, Phosphorylase b kinase gamma catalytic chain, liver/testis isoform (Homo sapiens); details: at 1 µM
[18] = molecular target: Serine/threonine-protein kinase pim-1 (Homo sapiens) (UniProt P11309); details: at 0.1 µM
Chain of Serine/threonine-protein kinase pim-1 (Homo sapiens) (P11309 whole entry, looked up): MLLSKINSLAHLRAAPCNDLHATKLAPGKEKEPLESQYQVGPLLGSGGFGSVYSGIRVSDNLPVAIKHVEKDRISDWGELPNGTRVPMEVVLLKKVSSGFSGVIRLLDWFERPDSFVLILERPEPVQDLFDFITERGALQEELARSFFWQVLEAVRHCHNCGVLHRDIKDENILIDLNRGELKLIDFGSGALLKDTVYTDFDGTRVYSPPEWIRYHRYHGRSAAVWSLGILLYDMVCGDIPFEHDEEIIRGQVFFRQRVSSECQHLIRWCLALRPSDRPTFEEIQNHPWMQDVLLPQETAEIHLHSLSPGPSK

[19] = molecular target: Serine/threonine-protein kinase pim-1 (Homo sapiens) (UniProt P11309); details: at 1 µM
[20] = molecular target: Serine/threonine-protein kinase pim-2 (Homo sapiens) (UniProt Q9P1W9); details: at 0.1 µM;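 also: reported value is the mean percent inhibition of PIM2, measured in the GSK PKIS kinase inhibitor set screen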
Chain of Serine/threonine-protein kinase pim-2 (Homo sapiens) (Q9P1W9 whole entry, looked up): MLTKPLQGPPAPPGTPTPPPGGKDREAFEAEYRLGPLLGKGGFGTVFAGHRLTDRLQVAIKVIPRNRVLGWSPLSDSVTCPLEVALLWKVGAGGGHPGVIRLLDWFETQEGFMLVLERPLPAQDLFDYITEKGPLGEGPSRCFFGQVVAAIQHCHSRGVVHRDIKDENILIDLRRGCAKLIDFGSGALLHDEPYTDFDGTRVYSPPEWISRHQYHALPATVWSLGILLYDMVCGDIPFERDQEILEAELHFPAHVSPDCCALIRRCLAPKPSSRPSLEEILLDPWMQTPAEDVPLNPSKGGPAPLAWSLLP

Chain of MAP/microtubule affinity-regulating kinase 3 (Homo sapiens) (P27448 whole entry, looked up): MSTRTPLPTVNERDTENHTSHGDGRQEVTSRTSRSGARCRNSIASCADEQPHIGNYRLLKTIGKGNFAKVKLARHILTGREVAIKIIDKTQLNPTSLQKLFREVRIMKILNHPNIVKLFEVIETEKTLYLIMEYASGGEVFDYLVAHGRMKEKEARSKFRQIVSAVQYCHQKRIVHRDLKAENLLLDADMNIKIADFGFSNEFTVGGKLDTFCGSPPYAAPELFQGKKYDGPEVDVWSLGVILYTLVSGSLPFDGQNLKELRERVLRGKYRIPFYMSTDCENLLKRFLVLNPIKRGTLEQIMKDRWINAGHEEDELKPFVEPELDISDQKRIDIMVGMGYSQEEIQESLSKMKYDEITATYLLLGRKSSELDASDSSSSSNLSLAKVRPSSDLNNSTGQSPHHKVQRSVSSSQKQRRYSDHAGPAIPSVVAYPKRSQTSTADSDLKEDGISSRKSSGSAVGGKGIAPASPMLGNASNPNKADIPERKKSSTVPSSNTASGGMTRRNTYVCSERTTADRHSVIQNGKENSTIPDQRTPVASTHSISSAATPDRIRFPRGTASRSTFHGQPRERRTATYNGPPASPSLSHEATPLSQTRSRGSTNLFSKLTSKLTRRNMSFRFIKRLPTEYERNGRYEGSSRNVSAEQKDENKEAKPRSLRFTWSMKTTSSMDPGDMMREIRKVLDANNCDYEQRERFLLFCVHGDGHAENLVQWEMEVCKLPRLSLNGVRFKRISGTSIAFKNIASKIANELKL

| SMILES | inhibition [1] | inhibition [2] | inhibition [3] | inhibition [4] | inhibition [5] | inhibition [6] | inhibition [7] | inhibition [8] | inhibition [9] | inhibition [10] | inhibition [11] | inhibition [12] | inhibition [13] | inhibition [14] | inhibition [15] | inhibition [16] | inhibition [17] | inhibition [18] | inhibition [19] | inhibition [20] |
| --- | --- | --- | --- | --- | --- | --- | --- | --- | --- | --- | --- | --- | --- | --- | --- | --- | --- | --- | --- | --- |
| CCn1c(-c2nonc2N)nc2c(C#CC(C)(C)O)nc(OCCNC)cc21 | 11.6% | 2.05% | 7.52% | 17.5% | 81.1% | 1.63% | 3.44% | 0.5% | 1.12% | 1.74% | 10.6% | -1.05% | 0.6% | 1.42% | 4.25% | 3.52% | 4.33% | 1.82% | 4.29% | -0.54% |
| COc1cccc(-n2ncc3c(N/N=C/c4ccc(C)cc4)ncnc32)c1 | 6.9% | 2.42% | 5.11% | 5.47% | 12.6% | 4.37% | 9.69% | 3.79% | 11.2% | 2.05% | 6.23% | -0.93% | 0.57% | 2.43% | 10% | 5.73% | 5.98% | 1.21% | 3.51% | -0.44% |
| CN(C)C(=O)O[C@H]1CN[C@H](C#Cc2cc3ncnc(Nc4ccc(OCc5cccc(F)c5)c(Cl)c4)c3s2)C1 | 3.81% | 1.04% | 1.72% | 1.5% | 4.17% | 2.31% | 6.43% | 1.15% | 6.67% | 0.94% | 1.09% | 0.16% | -0.64% | 2.62% | 2.71% | 2.94% | -0.02% | -0.09% | 0.1% | 0.57% |
| Cc1ccc(O)cc1Nc1ccnc2ccc(S(C)(=O)=O)cc12 | 4.85% | 2.23% | 1.71% | 4.23% | 9.23% | 3.85% | 12.2% | 1.97% | 9.18% | 2.65% | 1.93% | -0.05% | 4.61% | 6.2% | 10% | 5.57% | 7.16% | 0.95% | 1.4% | 0.23% |
| COC(=O)c1cncc(/C=C/c2c(C)cc(O)cc2C)c1 | 2.01% | 0.01% | 0.82% | 2.47% | 5.13% | 4.41% | 25.6% | 3.34% | 16.1% | 0.36% | -0.07% | -0.51% | 1.51% | 1.77% | 4.16% | 4.23% | 6.97% | 1.57% | 1.55% | -0.56% |
| CCOc1nccc2c1nc(-c1nonc1N)n2CC | 9.66% | 1.03% | 5.45% | 3.16% | 5.63% | 3.48% | 9.35% | 3.06% | 6.16% | 1.34% | 1.46% | 1.66% | 5.36% | 3.39% | 5.97% | 4.34% | 9.55% | 0.76% | 2.04% | 0.25% |
| CCS(=O)(=O)c1ccc(OC)c(Nc2nccc(N(C)c3ccc4c(C)n[nH]c4c3)n2)c1 | 3.79% | 2.78% | 3.51% | 3.25% | 6.92% | 3.05% | 3.58% | 0.35% | 3.48% | 0.55% | 3.54% | -0.44% | 0.34% | 6.38% | 6.76% | 6.39% | 4.62% | 1.18% | 1.44% | 0.05% |
